Results on 37 compounds are retold here after PubChem BioAssay (NCI).

Compounds without any hit were thinned out: in the full panel of roughly 83,000, 20% have a hit.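 Method: cells in 96-well plates; compound added at one concentration; 48 h incubation; percent growth measured; values under 10 scored active.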 Values without a mark were called inactive. Active and inactive are the calls of the source.

In the first experiment the test system is OVCAR-3 ovarian. The experiment in a line: NCI-60 one-dose screen, 48 h (100 = growth as untreated, 0 = no growth, -100 = all killed). The conditions noted are these: 10 µM unless noted.
With `COC(=O)[C@]12CC[C@@H](C)[C@H](C)[C@@H]1C1=CC[C@@H]3[C@@]4(C)C(C=O)=C[C@@](C)(COC(=O)c5ccco5)[C@@H]4C(=O)C[C@@]3(C)[C@]1(C)CC2`, the growth was 40.4%. `COc1cccc(C(=O)NCCNc2cc(-c3cn(-c4ccccc4)nc3-c3cccc(OC)c3)ccn2)c1`: the growth is 54.5%.

For the compound `O=C(O)C1CCC(=O)N1C(=O)OCc1ccccc1` (centres undefined), the growth is 118%. On the same count and under the same terms, the same measure for `COC(=O)[C@]12CC[C@@H](C)[C@H](C)[C@@H]1C1=CC[C@@H]3[C@@]4(C)C(C=O)=C[C@@](C)(COC(=O)c5ccco5)C4=CC[C@@]3(C)[C@]1(C)CC2`: -92.6% (active); for `CC(CCc1ccc(Cl)c(Cl)c1)NCc1ccc(C(C)(C)C)cc1` (centres undefined): 98.2%. On the same count and under the same terms, the same measure for `Cc1ccc2nc3ccccc3c(NCc3ccccc3)c2c1`: 66%. Still for that read-out and setting: with `COc1cc(-c2nc(N3CCN(C)CC3)c3ccccc3n2)cc(OC)c1OC` the figure was 3.18% (active). For the compound `CN(C)CC1C(=O)O[C@H]2[C@H]1CC/C(COC(=O)c1cc3ccccc3[nH]1)=C\CC[C@@]1(C)O[C@@H]21` (some centres undefined), the growth is -82.7% (active).

Turning to `CN1CCN(CCCOc2ccc3nc(Nc4ccc(F)c(F)c4)ccc3c2)CC1`, the growth is 67.4%. With `COc1cccc(-c2nn(-c3ccccc3)cc2-c2ccnc(NCCCNC(=O)c3cccc(C(F)(F)F)c3)c2)c1`, the growth is 41.4%. Same read-out and setting: with `COc1ccc(-c2cc(-c3cc(OC)ccc3OC)nc(SCC(=O)c3ccccc3)c2C#N)cc1` the figure was 108%. On the same count and under the same terms, the same measure for `Cc1ccc(Cl)c(NS(=O)(=O)c2ccc(-c3cnc(C4CC4)o3)cc2)c1`: -1.26% (active).

Take `COc1cccc(-c2nn(-c3ccccc3)cc2-c2ccnc(NCCNC(=O)c3ccccc3)c2)c1`: the growth is 63.1%. The same measure, in the same setting: the same measure for `Cc1cc(N2CCCC2)nc(NCc2cc(Nc3ccnc4cc(Cl)ccc34)ccc2F)n1`: -86.9% (active); for `COc1cccc(-c2nn(-c3ccccc3)cc2-c2ccnc(NCCNC(=O)Nc3ccccc3)c2)c1`: 55.8%. The same measure, in the same setting: with `CC(C)CCC[C@@H](C)[C@H]1CC[C@H]2[C@@H](Nc3ccc(O)cc3)CCC[C@]12C` the figure was 84.8%; with `COc1cc(-c2nn(-c3ccccc3)cc2-c2ccnc(NCCNS(=O)(=O)c3ccc(Cl)cc3)n2)ccc1Cl`, 35.1%. Same read-out and setting: the same measure for `CCCCn1c(=O)c2c(nc3n2CCCN3CCc2ccc(OCC(=O)NCCN(CC)CC)cc2)n(CCCC)c1=O`: 71.2%; for `COC(=O)CCC1=C(C)C2=NC1=CC1=NC(=CC3=NC(=Cc4[nH]c(/c(=C(/C)O)c4C)=C2)C(C(C)=O)=C3C)C(C)=C1CCC(=O)OC`: 107%; for `N[C@@H](CCCCNCC(=O)O)C(=O)O`: 114%. With `Cc1ccc(NCCN(C)C)c2c(=O)c3ccccc3sc12`, the growth was 33.8%. Still for that read-out and setting: the same measure for `Cc1cc(NCCCCNc2ccnc3cc(Cl)ccc23)nc(Nc2ccc(C(=O)N3CCCC3)cc2)n1`: 60.6%; for `CC(C)(C)n1cc(-c2ccnc(NCCCNS(=O)(=O)c3ccccc3)c2)c(-c2ccccc2)n1`: 83.9%; for `Fc1ccc(CNc2c3ccccc3nc3ccccc23)cc1F`: 68.9%. In the case of `c1c[nH]c(CNC2CCCCC2)c1`, the growth is 98.1%. Consider `COc1cccc(-c2nn(-c3ccccc3)cc2-c2ccnc(NCCNC(=O)Nc3cccc(C(F)(F)F)c3)c2)c1`, for which the growth is 39.2%.

`Cc1cc(NCc2cc(Nc3ccnc4cc(Cl)ccc34)ccc2F)nc(Cl)n1`: the growth is 57.2%. Still for that read-out and setting: with `NC(=O)c1ccc[n+](Cc2ccc(Cl)cc2Cl)c1` the figure was 109%. In the case of `Cc1cc(Cl)nc(NCc2cc(Nc3ccnc4cc(Cl)ccc34)ccc2F)n1`, the growth is 53.4%. The same measure, in the same setting: the same measure for `COc1ccc(-c2ccc3c(c2)sc2nc(-c4ccc(F)cc4)cn23)cc1`: 88%. Still for that read-out and setting: the same measure for `O=C(NCCCNc1cc(-c2cn(-c3ccccc3)nc2-c2cccc(O)c2)ccn1)c1ccccc1`: 45.8%. Turning to `FC(F)(F)c1cc(Nc2ccc3cc(OCCCN4CCOCC4)ccc3n2)ccc1Cl`, the growth was 48.1%.

In another experiment the test system is HS 578T breast. The description is as above. The conditions noted are these: 10 µM unless noted.
As to `COC(=O)[C@]12CC[C@@H](C)[C@H](C)[C@@H]1C1=CC[C@@H]3[C@@]4(C)C(C=O)=C[C@@](C)(COC(=O)c5ccco5)[C@@H]4C(=O)C[C@@]3(C)[C@]1(C)CC2`, the growth is 65.3%. Consider `COc1cccc(C(=O)NCCNc2cc(-c3cn(-c4ccccc4)nc3-c3cccc(OC)c3)ccn2)c1`, for which the growth is 61.8%. The same measure, in the same setting: with `O=C(O)C1CCC(=O)N1C(=O)OCc1ccccc1` (centres undefined) the figure was 136%; with `Cc1cc(NCc2cc(Nc3ccnc4cc(Cl)ccc34)ccc2F)nc(N2CCCC2)n1`, 56.8%. Still for that read-out and setting: with `COC(=O)[C@]12CC[C@@H](C)[C@H](C)[C@@H]1C1=CC[C@@H]3[C@@]4(C)C(C=O)=C[C@@](C)(COC(=O)c5ccco5)C4=CC[C@@]3(C)[C@]1(C)CC2` the figure was 3.14% (active); with `CC(CCc1ccc(Cl)c(Cl)c1)NCc1ccc(C(C)(C)C)cc1` (centres undefined), 85.2%. For the compound `Cc1ccc2nc3ccccc3c(NCc3ccccc3)c2c1`, the growth was 69.8%.

For `COc1cc(-c2nc(N3CCN(C)CC3)c3ccccc3n2)cc(OC)c1OC`, the growth was 41.1%. For the compound `CCn1c(C)nc2cc(C(N)=O)ccc21`, the growth is 108%. Still for that read-out and setting: with `CN(C)CC1C(=O)O[C@H]2[C@H]1CC/C(COC(=O)c1cc3ccccc3[nH]1)=C\CC[C@@]1(C)O[C@@H]21` (some centres undefined) the figure was -3.98% (active); with `CN1CCN(CCCOc2ccc3nc(Nc4ccc(F)c(F)c4)ccc3c2)CC1`, 33.8%; with `COc1cccc(-c2nn(-c3ccccc3)cc2-c2ccnc(NCCCNC(=O)c3cccc(C(F)(F)F)c3)c2)c1`, 33.7%.

Turning to `COc1ccc(-c2cc(-c3cc(OC)ccc3OC)nc(SCC(=O)c3ccccc3)c2C#N)cc1`, the growth was 97.3%.

On to `Cc1ccc(Cl)c(NS(=O)(=O)c2ccc(-c3cnc(C4CC4)o3)cc2)c1`, for which the growth is 13.5%. With `COc1cccc(-c2nn(-c3ccccc3)cc2-c2ccnc(NCCNC(=O)c3ccccc3)c2)c1`, the growth was 68.5%. Turning to `Cc1cc(N2CCCC2)nc(NCc2cc(Nc3ccnc4cc(Cl)ccc34)ccc2F)n1`, the growth was -34.5% (active). `COc1cccc(-c2nn(-c3ccccc3)cc2-c2ccnc(NCCNC(=O)Nc3ccccc3)c2)c1`: the growth is 31.4%.

Regarding `CC(C)CCC[C@@H](C)[C@H]1CC[C@H]2[C@@H](Nc3ccc(O)cc3)CCC[C@]12C`, the growth was 104%. On the same count and under the same terms, with `COc1cc(-c2nn(-c3ccccc3)cc2-c2ccnc(NCCNS(=O)(=O)c3ccc(Cl)cc3)n2)ccc1Cl` the figure was 58.4%. On to `CCCCn1c(=O)c2c(nc3n2CCCN3CCc2ccc(OCC(=O)NCCN(CC)CC)cc2)n(CCCC)c1=O`, for which the growth is 20.8%.

Regarding `COC(=O)CCC1=C(C)C2=NC1=CC1=NC(=CC3=NC(=Cc4[nH]c(/c(=C(/C)O)c4C)=C2)C(C(C)=O)=C3C)C(C)=C1CCC(=O)OC`, the growth is 89.1%. The same measure, in the same setting: with `N[C@@H](CCCCNCC(=O)O)C(=O)O` the figure was 98.2%; with `O=C(c1ccc(Nc2nccc(NCCCCNc3ccnc4cc(Cl)ccc34)n2)cc1)N1CCCCC1`, 65%; with `Cc1ccc(NCCN(C)C)c2c(=O)c3ccccc3sc12`, 46.4%.

Turning to `Cc1cc(NCCCCNc2ccnc3cc(Cl)ccc23)nc(Nc2ccc(C(=O)N3CCCC3)cc2)n1`, the growth was 89.8%. Same read-out and setting: the same measure for `CC(C)(C)n1cc(-c2ccnc(NCCCNS(=O)(=O)c3ccccc3)c2)c(-c2ccccc2)n1`: 96%; for `Fc1ccc(CNc2c3ccccc3nc3ccccc23)cc1F`: 64.8%; for `c1c[nH]c(CNC2CCCCC2)c1`: 102%. Turning to `COc1cccc(-c2nn(-c3ccccc3)cc2-c2ccnc(NCCNC(=O)Nc3cccc(C(F)(F)F)c3)c2)c1`, the growth was -21.3% (active). Same read-out and setting: the same measure for `O=C(NCCCNc1cc(-c2cn(-c3ccccc3)nc2-c2cccc(O)c2)ccn1)c1ccc(F)cc1`: -16.7% (active); for `Cc1cc(NCc2cc(Nc3ccnc4cc(Cl)ccc34)ccc2F)nc(Cl)n1`: 57.7%; for `NC(=O)c1ccc[n+](Cc2ccc(Cl)cc2Cl)c1`: 99.4%.

Turning to `Cc1cc(Cl)nc(NCc2cc(Nc3ccnc4cc(Cl)ccc34)ccc2F)n1`, the growth is 66.7%. Same read-out and setting: with `COc1ccc(-c2ccc3c(c2)sc2nc(-c4ccc(F)cc4)cn23)cc1` the figure was 99.2%.

With `O=C(NCCCNc1cc(-c2cn(-c3ccccc3)nc2-c2cccc(O)c2)ccn1)c1ccccc1`, the growth was -6.38% (active). The same measure, in the same setting: with `FC(F)(F)c1cc(Nc2ccc3cc(OCCCN4CCOCC4)ccc3n2)ccc1Cl` the figure was 6.22% (active); with `COC(=O)[C@]12CC[C@@H](C)[C@H](C)[C@@H]1C1=CC[C@@H]3[C@@]4(C)C(C=O)=C[C@@](C)(COC(C)=O)C4=CC[C@@]3(C)[C@]1(C)CC2`, -12.9% (active).
